Results taken from PubChem BioAssay AID687020 (Broad Institute, 2013).
Screen size: about 1,400 compounds; about 100 (7.1%) were called active. The rule behind the calls is not given here. A selection follows. Measured potencies and affinities stand elsewhere.

Experiment: Vero cell toxicity, dose response, cytotoxicity control, plate reader, cherry-pick samples (AID 687020);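 note: compounds incubated with cells for three days before luminescence read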
Conditions: Vero cells toxicity; series mostly up to 19.5 µM

| Structure (SMILES) | outcome |
| --- | --- |
| O=C(c1cccc(-c2cccc3nccn23)c1)N1CCOCC1 | inactive |
| O=C(c1ccc2nccnc2c1)N1CCN(c2ccccc2)CC1 | inactive |
| CCCCCCCCN1C(=O)[C@H](CC(=O)NCCC(C)C)C[C@@]2(C(=O)OCC)CCCC=C12 | inactive |
| CCN1CCN(c2ccc(S(=O)(=O)N3CCCCC3)cc2NC(=O)c2ccc(C)c(C)c2)CC1 | inactive |
| Cn1c(=O)n(C)c2cc(N3CCOCC3)c(NC(=O)c3ccc(F)cc3)cc21 | inactive |
| CNC[C@@H]1OCCCC[C@H](C)Oc2ccc(NS(C)(=O)=O)cc2C(=O)N([C@@H](C)CO)C[C@@H]1C | inactive |
| C=CCc1ccc(OCCCNCc2ccccc2)c(OC)c1 | inactive |
| Cc1cccc(OCCCN2CCC(C(O)(c3ccccc3)c3ccccc3)CC2)c1 | inactive |
| CN1CCN(CCOc2ccc(-c3ccccc3)cc2)CC1 | inactive |
| CCc1cccc(OCCN2CCCC2)c1 | inactive |
| c1ccc(-c2ccc(OCCN3CCOCC3)cc2)cc1 | inactive |
| COc1ccccc1CN1CCCC(N2CCN(c3ccccc3OC)CC2)C1 (configuration not stated) | inactive |
| CCc1cc2c(=O)[nH]c(COC)nc2s1 | inactive |
| CN(C(=O)COC(=O)c1ccc(S(=O)(=O)N2CCOCC2)cc1)c1ccccc1 | inactive |
| COC(=O)[C@@H]1C[C@H]2CC[C@H](O)C[C@H]2N1Cc1ccc(C(F)(F)F)cc1 | inactive |
| COc1ccc(CNC(=O)C2CC(c3ccc(C(F)(F)F)cc3)=NO2)cc1 (configuration not stated) | inactive |
| Nc1cccc(O)c1 | inactive |
| COc1cc(CNc2nccn3ccnc23)cc(OC)c1 | inactive |
| CCc1ccc(OCC(O)CN2CCN(c3ccccc3)CC2)cc1 (configuration not stated) | inactive |
| NC(=O)C1CCN(CC(O)COc2ccc(-c3ccccc3)cc2)CC1 (configuration not stated) | inactive |
| COCC#Cc1ccc2c(c1)O[C@@H](CN(C)C(=O)Nc1ccccc1F)[C@H](C)CN([C@@H](C)CO)S2(=O)=O | inactive |

| Structure (SMILES) | outcome |
| --- | --- |
| C[C@H]1CN([C@@H](C)CO)C(=O)Cc2cc(NC(=O)CCCCCC(=O)Nc3ccccc3N)ccc2O[C@H]1CN(C)Cc1ccc(C(F)(F)F)cc1 | inactive |
| CC1(C(=O)NS(=O)(=O)c2ccccc2C(F)(F)F)CCN1C(=O)CCc1ccccc1 (configuration not stated) | inactive |
| O=C(NNc1c(F)c(F)cc(F)c1F)C1CCN(S(=O)(=O)c2ccccc2F)CC1 | inactive |
| C[C@H](CO)N1C[C@H](C)[C@H](CN(C)C(=O)Nc2cccc3ccccc23)OCCCC[C@H](C)Oc2ccc(NS(=O)(=O)c3cn(C)cn3)cc2C1=O | inactive |
| COc1ccc(C(C)NC(=O)c2ccccc2Cl)cc1OC (configuration not stated) | inactive |
| CCS(=O)(=O)Nc1ccc(C(=O)NCCSc2ccccc2)cc1 | inactive |
| COc1ccccc1N(CC(=O)N1CCCC1)S(=O)(=O)c1ccc(C)cc1 | inactive |
| COc1ccc(OC)c(-c2cc(C(=O)NC3CCCC3)c3ccccc3n2)c1 | inactive |
| COc1ccc(C(=O)N2CCN(C3CCCCC3)CC2)cc1OC | inactive |
| Cc1cc(N2CCN(C)CC2)n2nc(-c3ccc(Cl)cc3)nc2n1 | inactive |
| COc1ccc(-c2nc(NCCCN(C)C)c3ccccc3n2)cc1 | inactive |
| COc1ccc2nc(NN=Cc3cccc(C)n3)cc(C)c2c1 | inactive |
| C[C@@H]1CCCCO[C@@H](CN(C)Cc2ccc(C(=O)O)cc2)[C@H](C)CN([C@H](C)CO)C(=O)c2cc(NC(=O)c3ccccc3)ccc2O1 | inactive |
| C[C@@H]1CN([C@H](C)CO)C(=O)c2cc(NC(=O)c3ccccc3)ccc2O[C@@H](C)CCCCO[C@@H]1CN(C)Cc1ccc(C(=O)O)cc1 | inactive |
| Cc1ccc(CN(C)c2ccc(S(=O)(=O)N3CCCC3)cn2)cc1 | inactive |
| COc1cc(C(=O)NCc2cccc(Cl)c2)ccc1OCC(=O)N1CCOCC1 | inactive |
| COc1ccc(C(=O)NCCOc2cccc(Oc3ccccc3)c2)cc1OC | inactive |
| O=C(C[C@@H]1CC[C@@H]2[C@H](COC[C@H](O)CN2Cc2cccc(Cl)c2)O1)N1CCOCC1 | inactive |
| COC(=O)C1=C(C)N(Cc2cccc(C(F)(F)F)c2)C(=NCC2CC2)NC1c1ccc(F)cc1 (configuration not stated) | inactive |
| C[C@@H]1CN([C@@H](C)CO)C(=O)c2cc(NS(=O)(=O)c3ccc(F)cc3)ccc2O[C@@H](C)CCCCO[C@@H]1CN(C)C(=O)CCCN(C)C | inactive |
| CCOC(=O)Nc1ccc(N2CCOCC2)c(S(=O)(=O)N2CCOCC2)c1 | inactive |

| Structure (SMILES) | outcome |
| --- | --- |
| O=C(CC1NCCN(Cc2ccccc2)C1=O)Nc1ccccc1 (configuration not stated) | inactive |
| CCCCN1C[C@H](Cc2ccccc2)[C@@H](CC(=O)Nc2ccccc2)C1=O | inactive |
| Cc1ccc(S(=O)(=O)N(c2nc(NC(C)C)nc(NC(C)C)n2)n2cnnc2)cc1 | inactive |
| C=CCOc1ccccc1OCC(O)CNC(C)C (configuration not stated) | inactive |
| N#C[C@@H]1[C@H](c2ccc(C#Cc3ccccc3F)cc2)[C@H](CO)N1C(=O)C1CCC1 | inactive |
| CC(C)CCn1c2ccccc2c2cc(CC(N)=O)ccc21 | inactive |
| CC1(Cc2cccc(F)c2)C(=O)Nc2ccc(-c3cccnc3)cc21 (configuration not stated) | inactive |
| O=C(Nc1ccc2nc3n(c(=O)c2c1)CCCC3)c1ccccc1F | inactive |
| COc1cc(OC)cc(C(=O)Nc2ccc3nc4n(c(=O)c3c2)CCCC4)c1 | inactive |
| CC(C)(C)c1ccc(C(=O)Nc2ccc3c(c2)C(=O)NC3=O)cc1 | inactive |
| CC(NC(=O)c1ccccc1)C(=O)OCn1nnc2ccccc2c1=O (configuration not stated) | inactive |
| CCCc1nc2ccccc2n1C(C)C(=O)NC(C)(C)C (configuration not stated) | inactive |
| Cc1cc(C)cc(NC(=O)Cn2nnc(C(=O)NCc3cccs3)c2N)c1 | inactive |
| CN(C)CCCN1c2ccccc2Sc2ccc3ccccc3c21 | inactive |
| CC(C)NC(=O)Nc1ccc2c(c1)C(=O)N([C@H](C)CO)C[C@H](C)[C@H](CN(C)CC1CC1)OCCCC[C@@H](C)O2 | inactive |
| CCCN1[C@H](C(=O)NCC(F)(F)F)[C@@H](CO)[C@@H]2Cn3c(ccc(-c4ccccc4)c3=O)[C@@H]21 | inactive |
| CCOC(=O)c1ccc(NC(=O)c2nc[nH]c2C(=O)NC[C@H](C)O)cc1 | inactive |
| C[C@H](CO)N1C[C@H](C)[C@@H](CN(C)S(C)(=O)=O)Oc2ccc(NC(=O)Nc3ccccc3)cc2C1=O | inactive |
| Cc1ccc(Cn2cc(CN3CC(N4CCSCC4)CS3(=O)=O)nn2)cc1 (configuration not stated) | inactive |
| CCN(C)C1CN(Cc2cn(Cc3ccccc3)nn2)S(=O)(=O)C1 (configuration not stated) | inactive |
